In PubChem BioAssay AID1159580 (chemical genetic matrix, 2015):
The campaign covered roughly 5,500 compounds. About 2,000 (36%) were called active. Roughly 18% stayed inconclusive and do not appear here. Rule as the data show it: active = normalized growth mostly below about 0.91 (no sharp cut-off); inconclusive = no clear call, values can overlap the other calls; inactive = mostly above about 0.92. Some of the results follow.

Assay: chemical genetic growth profiling, strain panel (AID 1159580);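 also: tested at 20 µM; growth read once vehicle control cultures reached saturation at 30 °C; 1 = growth at the plate median or of vehicle wells; lower values mean less growth of the strain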
Conditions: S. cerevisiae deletion strains, growth OD

Measured: normalized growth

CC(=O)[C@@]12O[C@](C)(c3ccccc3)O[C@@H]1CC1C3CCC4=CC(=O)CC[C@]4(C)C3CC[C@@]12C (stereo partly drawn)
inactive: locus YHR030C, strain SLT2, hits give low values 1.06 | locus YHR079C, strain IRE1, hits give low values 1.03 | locus YJL095W, strain BCK1, hits give low values 0.901 | locus YJR066W, strain TOR1, hits give low values 1.01 | locus YLR113W, strain HOG1, hits give low values 0.897 | locus YNL183C, strain NPR1, hits give low values 0.987 | locus YOR231W, strain MKK1, hits give low values 1 | locus YPL256C, strain CLN2, hits give low values 1.02
